Source: PubChem BioAssay (NCI)
The panel holds about 83,000 compounds, 20% with a hit somewhere; the sample as a whole holds those more often.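 Method: cells in 96-well plates; compound added at one concentration; 48 h incubation; percent growth measured; values under 10 scored active.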 Values without a mark were called inactive. Active and inactive are the calls of the source.

What was measured:
Assay in all cases: NCI-60 one-dose screen, 48 h (100 = growth as untreated, 0 = no growth, -100 = all killed)
Details in all cases: 10 µM unless noted
HCT-15 colon = system: HCT-15 colon
HT29 colon = system: HT29 colon
SNB-75 CNS = system: SNB-75 CNS
SNB-19 CNS = system: SNB-19 CNS
U251 CNS = system: U251 CNS
SK-MEL-5 melanoma = system: SK-MEL-5 melanoma
UACC-62 melanoma = system: UACC-62 melanoma
LOX IMVI melanoma = system: LOX IMVI melanoma
SK-MEL-28 melanoma = system: SK-MEL-28 melanoma

Compound | growth (HCT-15 colon) | growth (HT29 colon) | growth (SNB-75 CNS) | growth (SNB-19 CNS) | growth (U251 CNS) | growth (SK-MEL-5 melanoma) | growth (UACC-62 melanoma) | growth (LOX IMVI melanoma) | growth (SK-MEL-28 melanoma)
COc1cc(/C=C/C(=O)c2cccnc2Nc2ccc(F)cc2)cc(OC)c1OC | 22.2% | 12.5% | 22.4% | 61.6% | 24.1% | 53.7% | 49.9% | 8.97% (active) | 72.1%
Cc1[nH]c(-c2cc(N)ccc2Cl)c2c1C(=O)CCCC2 | 17.7% | 12.8% | 1.7% (active) | 35.6% | 38.5% | 1.73% (active) | 15.7% | 3.58% (active) | 59.1%
CCN(CC)c1ccc(-c2cc(-c3cc(OC)c(OC)c(OC)c3)nc(N3CCOCC3)c2C#N)cc1 | 10.7% | 2.21% (active) | 29.8% | 79% | 36.7% | -83.3% (active) | -58% (active) | -77.3% (active) | 21.8%
CC(C)(C)N1CCC1CN (configuration not stated) | 126% | 111% | 87.4% | 101% | 117% | 136% | 112% | 109% | 105%
Cc1ccc2c(C(C[N+](=O)[O-])c3ccccc3F)c(-c3ccccc3)[nH]c2c1 (configuration not stated) | 25.7% | 6.14% (active) | 24.6% | 49.1% | 25.3% | 48.1% | 42.4% | 36.4% | 63%
C#CCOc1ccc2ncnc(NCc3cccc(NC(=O)CCl)c3)c2c1 | 22.6% [8.25 µM] | 19.9% [8.25 µM] | 55.7% [8.25 µM] | 37.8% [8.25 µM] | -19.2% [8.25 µM] (active) | 23.8% [8.25 µM] | 31.8% [8.25 µM] | 46.7% [8.25 µM] | 58.1% [8.25 µM]
CCCCC(=O)OCC1OC(n2cnc3c(=S)nc[nH]c32)C(OC(=O)CCCC)C1OC(=O)CCCC (configuration not stated) | 33.1% | 27% | 51% | 64.2% | 70.1% | 23.3% | 7.37% (active) | 12.1% | 85.7%
C=C1c2nc3ccccc3n2C=C(c2ccc(Cl)cc2)N1Cc1ccc(OC)cc1 | 67.3% | 88.8% | 103% | 79.1% | 92.8% | 72.3% | 68% | 87.5% | 88.9%
O=[N+]([O-])c1ccccc1/C=N\NC(=S)N/N=C/c1ccccc1[N+](=O)[O-] | 35.8% | 21.5% | 72.4% | 69% | 62.7% | 59.1% | 55.5% | 43.4% | 78.2%
CCCCn1cnc2c(Sc3c([N+](=O)[O-])ncn3C)nc(N)nc21 | 91.6% | 99.7% | 84.3% | 96.3% | 101% | 103% | 88.9% | 107% | 98.8%
O=C1C=CC(=O)N1c1ccc2c(c1)Cc1cc(F)ccc1-2 | 97.1% | 95% | 75.8% | 90.7% | 88.9% | 98.1% | 91.6% | 104% | 99.9%
C#CCOc1ccc2ncnc(N3CCN(C(=O)CCl)CC3)c2c1 | 58.8% [8.25 µM] | 71.7% [8.25 µM] | 101% [8.25 µM] | 95.9% [8.25 µM] | 91.2% [8.25 µM] | 57.7% [8.25 µM] | 68.2% [8.25 µM] | 47.4% [8.25 µM] | 98.4% [8.25 µM]
NC(CSC(c1ccccc1)(c1ccccc1)c1ccc(Cl)cc1)C(=O)O (configuration not stated) | 19.3% | 2.26% (active) | 20.9% | 37.9% | 12.2% | 10.6% | 7.9% (active) | 36% | 33.4%
O=[N+]([O-])c1ccc2c(c1)Cc1cc(F)ccc1-2 | 97.1% | 95.6% | 92.1% | 92.5% | 93.1% | 86.4% | 85.2% | 103% | 107%
Cc1cc(C)nc(SC2=C(Nc3cccc(Cl)c3)C(=O)N(Cc3ccccc3)C2=O)n1 | 59.9% [30 µM] | 53.6% [30 µM] | 58.5% [30 µM] | 94.4% [30 µM] | 78.5% [30 µM] | 50.1% [30 µM] | 61.4% [30 µM] | 67.6% [30 µM] | 93.2% [30 µM]
CCOc1nc(-c2ccccc2)cc2c(O)c(C(=O)O)[nH]c(=O)c12 | 106% | 104% | 81.3% | 94.3% | 104% | 90.6% | 110% | 95.2% | 138%
CN(C)[C@@H]1C(=O)C(C(=O)NCc2nc3[nH]cnc(=S)c3[nH]2)=C(O)[C@@]2(O)C(=O)C3=C(O)c4c(O)cccc4[C@@](C)(O)[C@H]3C[C@@H]12 | 76.7% | 64.3% | 61.8% | 84.1% | 96% | 75.5% | 25.5% | 12.4% | 118%
Oc1ccc(N=Cc2ccccc2O)cc1 | 120% | 99% | 89.1% | 93.1% | 83.3% | 92.3% | 96.8% | 104% | 127%
O=C1Nc2ccc(Br)cc2C12Oc1ccccc1C1CC(c3ccc(F)cc3)=NN12 (configuration not stated) | 79.9% | 93.7% | 86% | 90.6% | 90.9% | 93.3% | 84.6% | 91.9% | 105%
Cc1ccc(O)c(N2C(=NCc3ccco3)NS(=O)(=O)c3cnccc32)c1 | 112% | 111% | 106% | 110% | 100% | 118% | 96.7% | 103% | 107%
COc1ccc(C(=S)N2CCN(c3cccc(Cl)c3)CC2)cc1 | 108% | 101% | 93.2% | 101% | 112% | 130% | 85.2% | 103% | 103%
O=C1/C(=C/N2N=C(c3ccc4ccccc4c3)CC2c2ccccc2O)SC(=S)N1c1cccnc1 (configuration not stated) | 12.4% | 10.7% | -4.45% (active) | 40.1% | 16.1% | 64% | 66.2% | 27.5% | 78.6%
Cc1ccc(C2Oc3ccccc3C3CC(c4cccs4)=NN32)cc1 (configuration not stated) | 100% | 109% | 81.7% | 96% | 92.5% | 96.3% | 96.2% | 94.4% | 103%
C#CCOc1ccc2ncnc(N3CCC(NC(=O)CCl)CC3)c2c1 | 67.7% [8.25 µM] | 64.9% [8.25 µM] | 24.2% [8.25 µM] | 77.9% [8.25 µM] | 66.1% [8.25 µM] | 75% [8.25 µM] | 72.7% [8.25 µM] | 78.1% [8.25 µM] | 77.5% [8.25 µM]
COc1ccc(CCNc2nc3c(c(=O)n(Cc4ccc(Br)cc4)c(=O)n3C)n2C)cc1OC | 102% | 103% | 84.5% | 94.5% | 92% | 68% | 74.8% | 94.5% | 99%
Cn1cc(-c2nonc2-c2c[nH]c3ccc(F)cc23)c2cccnc21 | 62.3% | 99.3% | 56.3% | 90.2% | 84.4% | 78.2% | 64.4% | 85.3% | 98.4%
COc1ccc(C2CC(c3ccc4ccccc4c3)=NN2/C=C2\SC(=S)N(NC(=O)Cc3ccccc3Nc3c(Cl)cccc3Cl)C2=O)cc1 (configuration not stated) | 19.4% | 32.3% | -15.7% (active) | 32% | 16.1% | 19.6% | 42.8% | 37.1% | 57%
CC(O)CN1CC(O)=C(c2nc3ccccc3s2)C1=N (configuration not stated) | 158% | 104% | 99.3% | 96.5% | 157% | 105% | 102% | 211% | 131%
